Measured values as given in PubChem BioAssay (Tox21).
Records with an inconclusive call do not appear. Where a structure was tested more than once in an assay, its records may differ in their call. The source made the active and inactive calls. Unless noted, the call rests on the fitted dose curve; in most records, active means well fitted curve in the direction sought with a large enough effect in the repeat runs; inconclusive means weak or mixed curves; inactive means no such curve, though single readings can be large; an effect the other way counts as inactive or inconclusive.

Legend:
[1] = qHTS assay to identify small molecule antagonists of the thyroid receptor (TR) signaling pathway - cell viability counter screen (AID 743064); further: nearly all actives have a fitted effect of over 50% in size; further: potency means the concentration at half of the fitted maximal effect
Summary of the method: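 Rat GH3 pituitary tumor cells stably expressing two TR response elements driving luciferase were plated, rested 4 h, then dosed with library compounds and T3 (1 nM final). After 23.5 h at 37 °C, CellTiter-Fluor was added for 30 min and fluorescence recorded.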

[2] = qHTS assay to identify small molecule antagonists of the thyroid receptor (TR) signaling pathway (AID 743065); further: series mostly up to about 70 µM; nearly all actives have a fitted effect of over 55% in size
Summary of the method: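 GH3.TRE-Luc rat pituitary cells carrying two TR response elements driving luciferase were plated for 4 h, given compound plus 1 nM T3 (final), and incubated 23.5 h at 37 C. ONE-Glo luminescence measured reporter inhibition; CellTiter-Fluor fluorescence tracked cytotoxicity.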

[3] = test system: thyroid hormone receptor (rat, GH3 cells); test: qHTS assay to identify small molecule agonists of the thyroid receptor (TR) signaling pathway (AID 743066; calls by dose curve)
[4] = target: Estrogen receptor (Homo sapiens) (UniProt P03372); test: qHTS assay to identify small molecule antagonists of the estrogen receptor alpha (ER-alpha) signaling pathway (AID 743069; active means well fitted curve in the direction sought with a large enough effect in the signal ratio in the repeat runs, not every such curve was filed as active; the % refers to the signal ratio)
Summary of the method: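 Screening used a UAS-driven beta-lactamase reporter integrated into HEK293 cells expressing ER-alpha, stimulated with 17beta-estradiol alongside test compounds over 18 hr at 37C; signal came from LiveBLAzer B/G FRET fluorescence.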

[5] = qHTS assay to identify small molecule antagonists of the estrogen receptor alpha (ER-alpha) signaling pathway - cell viability counter screen (AID 743074; calls by dose curve; further: nearly all actives have a fitted effect of over 45% in size)
[6] = target: Estrogen receptor (Homo sapiens) (UniProt P03372); test: qHTS assay to identify small molecule agonists of the estrogen receptor alpha (ER-alpha) signaling pathway (AID 743075; calls by dose curve)
[7] = target: Estrogen receptor (Homo sapiens) (UniProt P03372); test: qHTS assay to identify small molecule agonists of the estrogen receptor alpha (ER-alpha) signaling pathway using the BG1 cell line (AID 743079); further: nearly all actives have a fitted effect of over 20% in size
[8] = qHTS assay to identify small molecule antagonists of the estrogen receptor alpha (ER-alpha) signaling pathway using the BG1 cell line (AID 743080; calls by dose curve;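 further: BG1 cells stimulated with 17beta-estradiol alongside compound; series mostly up to about 70 µM; nearly all actives have a fitted effect of over 25% in size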)
Summary of the method: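 Endogenous full-length ER-alpha in BG1-Luc-4E2 cells drives a stably integrated 4×ERE luciferase gene; compounds were tested against 17beta-estradiol over 21.5 h, with luminescence and multiplexed viability fluorescence recorded.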

[9] = qHTS assay to identify small molecule antagonists of the estrogen receptor alpha (ER-alpha) signaling pathway using the BG1 cell line - cell viability counter screen (AID 743081);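 further: compound given together with 17beta-estradiol as the ER stimulus; nearly all actives have a fitted effect of over 45% in size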; further: potency means the concentration at half of the fitted maximal effect; on activity change, negative = cytotoxicity: series mostly up to about 70 µM
[10] = target: Aromatase (Homo sapiens) (UniProt P11511); test: qHTS assay to identify aromatase inhibitors (AID 743083); further: series mostly up to about 70 µM; nearly all actives have a fitted effect of over 55% in size
[11] = qHTS assay to identify aromatase inhibitors - cell viability counter screen (AID 743084);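 further: cells stimulated with testosterone during compound exposure; nearly all actives have a fitted effect of over 55% in size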; further: potency means the concentration at half of the fitted maximal effect
[12] = target: Aryl hydrocarbon receptor (Homo sapiens) (UniProt P35869); test: qHTS assay to identify small molecule that activate the aryl hydrocarbon receptor (AhR) signaling pathway (AID 743085);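 further: HG2L7.5c1 human HepG2 liver cells with stably integrated DRE-driven firefly reporter; series mostly up to about 70 µM; nearly all actives have a fitted effect of over 15% in size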
Summary of the method: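 Compounds were tested in HepG2 hepatocellular carcinoma cells harbouring a stably integrated luciferase gene under control of 20 DREs. Increased reporter signal after 24 h treatment at 37C was taken as AhR activation.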

[13] = qHTS assay to identify small molecule that activate the aryl hydrocarbon receptor (AhR) signaling pathway - cell viability counter screen (AID 743086);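 further: HepG2 liver cells carrying the AhR DRE luciferase reporter; series mostly up to about 70 µM; nearly all actives have a fitted effect of over 45% in size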
Summary of the method: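 HepG2-AhR-luc (HG2L7.5c1) cells, 4000/well, were preincubated 5 h at 37C, exposed to compound in qHTS format for 24 hr at 37C, then given CellTiter-Fluor for 30 min; viability was read as fluorescence in the reporter wells.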

[14] = target: Peroxisome proliferator-activated receptor gamma (Homo sapiens) (UniProt P37231); test: qHTS assay to identify small molecule agonists of the peroxisome proliferator-activated receptor gamma (PPARg) signaling pathway (AID 743094; active means well fitted activation curve with a large enough effect in the signal ratio in the repeat runs, not every such curve was filed as active; the % refers to the signal ratio)
Summary of the method: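 Agonism was assessed in a beta-lactamase reporter system, HEK293H cells with a stably integrated UAS-bla construct under PPARg control; the 17 h treatment at 37C preceded a 1 h room-temperature FRET substrate read.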

[15] = target: Peroxisome proliferator-activated receptor gamma (Homo sapiens) (UniProt P37231); test: qHTS assay to identify small molecule antagonists of the peroxisome proliferator-activated receptor gamma (PPARg) signaling pathway (AID 743191; calls by dose curve; further: series mostly up to about 63 µM; nearly all actives have a fitted effect of over 30% in size)
Summary of the method: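 GeneBLAzer PPARg UAS-bla HEK293H cells carrying a UAS-driven beta-lactamase reporter were plated at 3000 cells/well, preincubated 5 h at 37C, then given compound for 17 h at 37C; LiveBLAzer B/G FRET substrate was read after 1 h at room temperature.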

[16] = qHTS assay to identify small molecule antagonists of the peroxisome proliferator-activated receptor gamma (PPARg) signaling pathway - cell viability counter screen (AID 743194); further: nearly all actives have a fitted effect of over 55% in size
Summary of the method: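 PPARg-UAS-bla HEK293H cells were plated, rested 5 h at 37 C, then treated with compounds plus rosiglitazone (50 nM final) for 17 h at 37 C; viability was then read by CellTiter-Glo luminescence after 30 min at room temperature.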

[17] = qHTS assay for small molecule agonists of the antioxidant response element (ARE) signaling pathway (AID 743202; active means well fitted activation curve with a large enough effect in the signal ratio in the repeat runs, not every such curve was filed as active; the % refers to the signal ratio)
Summary of the method: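 Steps: seed ARE-bla HepG2 cells (2,000/well); incubate 5 h at 37 C; add compounds by pin tool; incubate 16 h at 37 C; add FRET substrate; read fluorescence after 2 h at RT.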

[18] = qHTS assay for small molecule agonists of the antioxidant response element (ARE) signaling pathway - cell viability counter screen (AID 743203; calls by dose curve; further: nearly all actives have a fitted effect of over 55% in size)
Summary of the method: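 ATP content via CellTiter-Glo luminescence served as the viability measure. Cells: ARE-bla HepG2, 2,000 per well. Exposure: 16 hrs, 37C/5% CO2.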

[19] = qHTS assay for small molecule activators of the heat shock response signaling pathway - cell viability counter screen (AID 743209); further: nearly all actives have a fitted effect of over 50% in size
Summary of the method: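 Compounds dissolved in DMSO were added to overnight-plated HSE-bla HeLa cells and left 5 h at 37 C. Cell viability was quantified by luminescence using CellTiter-Glo.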

[20] = qHTS assay for small molecule activators of the heat shock response signaling pathway (AID 743210; active means well fitted activation curve with a large enough effect in the signal ratio in the repeat runs, with a control signal flat, not every such curve was filed as active; the % refers to the signal ratio;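 further: HeLa cells with beta-lactamase reporter driven by heat shock elements; series mostly up to about 63 µM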)
Summary of the method: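 Activation of heat shock element-controlled beta-lactamase expression is measured in HeLa cells by LiveBLAzer FRET fluorescence, with compound exposure lasting 5 h at 37 C and substrate loading 2.5 h at room temperature.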
On the % scale 0 is the no-effect control and ±100 the full control effect.

Aryl hydrocarbon receptor (Homo sapiens), sequence (P35869 whole entry, looked up): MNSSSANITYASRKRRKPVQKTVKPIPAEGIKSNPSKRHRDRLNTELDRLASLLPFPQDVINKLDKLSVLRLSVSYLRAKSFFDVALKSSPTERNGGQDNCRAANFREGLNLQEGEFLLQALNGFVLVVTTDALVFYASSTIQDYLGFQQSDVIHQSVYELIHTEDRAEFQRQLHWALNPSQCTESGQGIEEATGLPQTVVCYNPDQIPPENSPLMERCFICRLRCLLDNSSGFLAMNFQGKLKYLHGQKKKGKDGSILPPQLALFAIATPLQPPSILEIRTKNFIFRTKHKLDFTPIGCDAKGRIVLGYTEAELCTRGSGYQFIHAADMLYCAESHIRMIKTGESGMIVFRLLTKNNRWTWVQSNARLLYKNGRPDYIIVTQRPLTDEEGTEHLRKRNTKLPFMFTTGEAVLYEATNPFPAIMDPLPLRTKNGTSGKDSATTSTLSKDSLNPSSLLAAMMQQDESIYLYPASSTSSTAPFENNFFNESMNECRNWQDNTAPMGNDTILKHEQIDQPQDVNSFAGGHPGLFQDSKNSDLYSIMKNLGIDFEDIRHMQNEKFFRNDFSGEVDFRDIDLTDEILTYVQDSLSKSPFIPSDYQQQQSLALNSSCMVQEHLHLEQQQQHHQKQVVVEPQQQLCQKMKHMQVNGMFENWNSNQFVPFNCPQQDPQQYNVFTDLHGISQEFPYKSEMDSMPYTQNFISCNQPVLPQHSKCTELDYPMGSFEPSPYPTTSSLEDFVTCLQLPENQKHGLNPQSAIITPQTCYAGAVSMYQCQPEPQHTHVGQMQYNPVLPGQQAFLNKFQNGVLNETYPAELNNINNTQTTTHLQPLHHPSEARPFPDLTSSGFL
Estrogen receptor (Homo sapiens), sequence (P03372 whole entry, looked up): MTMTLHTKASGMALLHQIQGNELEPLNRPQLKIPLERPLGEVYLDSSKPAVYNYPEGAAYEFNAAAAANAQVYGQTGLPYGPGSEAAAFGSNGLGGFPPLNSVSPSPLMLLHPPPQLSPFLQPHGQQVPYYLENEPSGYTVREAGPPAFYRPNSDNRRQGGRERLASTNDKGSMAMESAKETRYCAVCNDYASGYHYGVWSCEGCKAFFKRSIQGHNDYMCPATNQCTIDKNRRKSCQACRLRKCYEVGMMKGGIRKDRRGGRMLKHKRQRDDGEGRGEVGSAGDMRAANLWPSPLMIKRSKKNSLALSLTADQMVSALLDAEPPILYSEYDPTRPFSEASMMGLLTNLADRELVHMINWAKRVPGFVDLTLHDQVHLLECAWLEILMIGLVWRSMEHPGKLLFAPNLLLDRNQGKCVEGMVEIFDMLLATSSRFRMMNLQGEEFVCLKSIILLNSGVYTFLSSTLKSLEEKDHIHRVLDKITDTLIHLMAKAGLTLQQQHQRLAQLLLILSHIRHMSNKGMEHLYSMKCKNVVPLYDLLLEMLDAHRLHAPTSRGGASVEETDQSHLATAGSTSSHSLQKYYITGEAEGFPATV
Peroxisome proliferator-activated receptor gamma (Homo sapiens), sequence (P37231 whole entry, looked up): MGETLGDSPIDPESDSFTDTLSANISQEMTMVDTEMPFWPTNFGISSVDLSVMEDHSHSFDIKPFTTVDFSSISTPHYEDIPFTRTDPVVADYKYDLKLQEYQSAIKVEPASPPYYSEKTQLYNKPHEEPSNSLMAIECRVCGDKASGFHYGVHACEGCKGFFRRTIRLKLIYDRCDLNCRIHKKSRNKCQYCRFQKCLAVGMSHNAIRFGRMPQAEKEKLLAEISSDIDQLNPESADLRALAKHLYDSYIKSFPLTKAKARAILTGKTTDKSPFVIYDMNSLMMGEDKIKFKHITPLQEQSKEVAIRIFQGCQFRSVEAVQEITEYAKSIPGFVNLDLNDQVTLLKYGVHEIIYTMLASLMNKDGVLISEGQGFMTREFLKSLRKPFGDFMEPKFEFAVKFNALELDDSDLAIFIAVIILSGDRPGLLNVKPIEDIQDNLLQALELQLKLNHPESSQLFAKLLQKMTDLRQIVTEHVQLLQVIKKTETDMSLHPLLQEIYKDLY
Aromatase (Homo sapiens), sequence (P11511 whole entry, looked up): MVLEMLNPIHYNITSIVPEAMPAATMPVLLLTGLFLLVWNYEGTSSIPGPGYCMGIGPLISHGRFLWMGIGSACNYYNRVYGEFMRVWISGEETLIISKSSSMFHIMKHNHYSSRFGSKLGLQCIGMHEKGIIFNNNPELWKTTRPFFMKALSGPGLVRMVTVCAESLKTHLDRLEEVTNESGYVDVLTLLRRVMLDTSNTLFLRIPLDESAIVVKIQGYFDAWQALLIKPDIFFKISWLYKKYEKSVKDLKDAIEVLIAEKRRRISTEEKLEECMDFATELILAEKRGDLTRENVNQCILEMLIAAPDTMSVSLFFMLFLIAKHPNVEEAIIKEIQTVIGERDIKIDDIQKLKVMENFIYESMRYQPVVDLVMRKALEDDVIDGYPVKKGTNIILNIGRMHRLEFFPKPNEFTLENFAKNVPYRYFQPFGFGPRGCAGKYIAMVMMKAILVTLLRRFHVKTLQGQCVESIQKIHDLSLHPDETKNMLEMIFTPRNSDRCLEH

Cc1ncc([N+](=O)[O-])n1CC(C)O (stereo unspecified)
inactive: Potency [1] | Potency [2] | outcome [3] | outcome [4] | outcome [5] | Potency [6] | Potency [7] | outcome [8] | Potency [9] | outcome [10] | Potency [11] | Potency [12] | Potency [13] | Potency [14] | outcome [15] | outcome [16] | Potency [17] | outcome [18] | Potency [19] | outcome [20]

C=C(C)c1cccc(C(C)(C)N=C=O)c1
inactive: Potency [1] | Potency [2] | outcome [3] | outcome [4] | outcome [5] | Potency [6] | Potency [7] | outcome [8] | Potency [9] | outcome [10] | Potency [11] | Potency [12] | Potency [13] | Potency [14] | outcome [15] | outcome [16] | Potency [17] | outcome [18] | Potency [19] | outcome [20]

Cn1nnc2c(C(N)=O)ncn2c1=O
inactive: Potency [1] | Potency [2] | outcome [3] | outcome [4] | outcome [5] | Potency [6] | Potency [7] | outcome [8] | Potency [9] | outcome [10] | Potency [11] | Potency [12] | Potency [13] | Potency [14] | outcome [16] | Potency [17] | outcome [18] | outcome [20]

O=S(=O)(O)c1ccc2c(N=Nc3ccc(S(=O)(=O)O)c4ccccc34)c(O)c(S(=O)(=O)O)cc2c1
active: Potency [1] 21.1 µM | Potency [9] 9.44 µM | Potency [11] 18.8 µM
inactive: activity change, negative = cytotoxic [1] -5.75% [at 8.44 µM] | activity, negative = inhibition [2] -4.92% [at 8.44 µM] | outcome [3] | outcome [5] | activity, negative = inhibition [10] -13.1% [at 8.47 µM] | Potency [12] | Potency [14] | ratio activity, negative = inhibition [15] -16.6% [at 5.95 µM] | activity change, negative = cytotoxicity [16] -3.57% [at 5.95 µM] | activation [17] 7.21% [at 8.36 µM] | viability change, negative = cytotoxic [18] -0.964% [at 8.36 µM] | activity change, negative = cytotoxicity [19] 0.481% [at 5.95 µM] | activation [20] -0.859% [at 5.95 µM]

CCC(C)OC(C)CC (stereo unspecified)
inactive: Potency [1] | Potency [2] | outcome [3] | outcome [4] | outcome [5] | Potency [6] | Potency [7] | outcome [8] | Potency [9] | outcome [10] | Potency [11] | Potency [12] | Potency [13] | Potency [14] | outcome [15] | outcome [16] | outcome [18] | Potency [19] | outcome [20]

O=C1CCCCO1
inactive: Potency [1] | Potency [2] | outcome [3] | outcome [4] | outcome [5] | Potency [6] | Potency [7] | outcome [8] | Potency [9] | outcome [10] | Potency [11] | Potency [12] | Potency [13] | Potency [14] | outcome [16] | Potency [17] | outcome [18] | Potency [19] | outcome [20]

CSc1cnccn1
inactive: Potency [1] | Potency [2] | outcome [3] | outcome [4] | outcome [5] | Potency [6] | Potency [7] | outcome [8] | Potency [9] | outcome [10] | Potency [11] | Potency [12] | Potency [13] | Potency [14] | outcome [15] | outcome [16] | outcome [18] | Potency [19] | outcome [20]
